Cruzain Triton: qHTS Assay for Promiscuous and Specific Inhibitors of Cruzain (with detergent); Potency, µM, usual class: inhibitors; AID 1478, 2009; purified cruzain, Z-FR-AMC fluorescence, 0.01% Triton; 0.43% of 200,000 active; further: nearly all actives have a fitted effect of over 40% in size
Target sequence (P25779 123-467 limits assumed): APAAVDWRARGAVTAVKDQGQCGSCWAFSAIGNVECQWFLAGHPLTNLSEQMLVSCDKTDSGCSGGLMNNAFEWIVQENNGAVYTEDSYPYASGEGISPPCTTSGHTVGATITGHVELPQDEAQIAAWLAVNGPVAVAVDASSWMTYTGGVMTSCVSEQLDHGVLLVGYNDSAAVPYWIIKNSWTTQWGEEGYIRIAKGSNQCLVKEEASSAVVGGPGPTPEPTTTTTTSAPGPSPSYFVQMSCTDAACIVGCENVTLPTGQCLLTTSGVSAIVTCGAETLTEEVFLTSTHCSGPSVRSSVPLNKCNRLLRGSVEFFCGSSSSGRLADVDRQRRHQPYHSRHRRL
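Cruzain (1.5 nM) preincubated 15 min at RT with compound in 100 mM sodium acetate pH 5.5, 5 mM DTT, 0.01% Triton X-100. Reaction started with 2 uM Z-FR-AMC; AMC fluorescence (ex 360/em 450 nm) change over 60 s gave rate.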
Cruzain noTriton: qHTS Assay for Promiscuous and Specific Inhibitors of Cruzain (without detergent); Cruzipain (Trypanosoma cruzi), P25779; purified cruzain, Z-FR-AMC fluorescence, no detergent; Potency, µM, actives largely listed as inhibitors; 2.3% of 200,000 active; AID 1476, 2009; further: nearly all actives have a fitted effect of over 40% in size
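Detergent-free condition (0.00005% Triton X-100) in acetate buffer pH 5.5 with DTT. 1.5 nM enzyme and compound were pre-mixed 15 min, then 2 uM Z-FR-AMC substrate added; reaction progress from fluorescence change between first and third reads (60 s).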
Each line names hits and unclear results; the compound was inactive in the other large screens; ! = a repeat was not active. An excerpt weighted towards active compounds, which were near 2.5% of everything screened. The call rests on the fitted dose curve; in most records, active means well fitted curve in the direction sought with a large enough effect; inconclusive means small, poorly fitted or top-dose-only effect, or another doubt; inactive means no such curve, though single readings can be large; an effect the other way counts as inactive or inconclusive.

Cn1c(=O)[nH]c(=O)c2[nH]cnc21	none
COc1ccc(C2CC(c3ccccc3)=NN2C(=O)COC(=O)c2cccnc2Cl)cc1 (centres undefined)	none
Cc1ccc(-c2nc3sc(CCNC(=O)c4ccco4)c(C)n3n2)cc1	none
Br/C(=N\Nc1nn[nH]n1)c1ccncc1	none
Cc1ccc2c(Cl)cc(Cl)c(OCC(=O)Nc3cccc(S(=O)(=O)N(C)C)c3)c2n1	Cruzain noTriton 12.6µM
CCOc1ccc(S(=O)(=O)Nc2ccc3c(c2)CCCN3S(=O)(=O)c2ccc(C)cc2)cc1	Cruzain noTriton inconclusive
O=c1c2ccccc2nc2n1CCCCC2	none
O=C(Nc1nc(-c2ccc(S(=O)(=O)N3CCCC3)cc2)cs1)c1cccs1	none
COc1cccc(-c2nn(-c3ccccc3)cc2C(=O)n2nnc3ccccc32)c1	Cruzain noTriton 31.6µM
CCc1noc(-c2ccc(NCc3ccccc3)c([N+](=O)[O-])c2)n1	Cruzain noTriton inconclusive
CCOC(=O)c1cccc(NC(=O)c2cc(-c3ccc(Cl)s3)nc3ccccc23)c1	none
COc1ccc(C2CC(c3ccccc3)=NN2C(=O)COC(=O)C2CC2)cc1 (centres undefined)	none
CCOC(=O)c1cccc(NC(=O)CCn2c(-c3ccc(F)cc3)cc(C(=O)OCC)c2C)c1	none
Cc1ccnc(NC(=S)NC(=O)/C=C/c2ccc(Cl)cc2)c1	Cruzain noTriton 4µM
Cc1ccc(NC(=O)CSc2nc3ccc(NC(=O)COc4ccc(C)cc4)cc3s2)cc1	Cruzain noTriton inconclusive
COc1ccc(NC(=O)Cn2c(=O)n(Cc3ccc(C(=O)NCc4ccccc4Cl)cc3)c(=O)c3ccccc32)cc1OC	none
Cc1ccc(NC(=O)N(Cc2c[nH]c3ccccc23)C2CCCCCC2)cc1C	none
[O-][Br+2]([O-])O	Cruzain Triton 22µM!
c1coc(CN2CN=C(Nc3nc4ccccc4s3)NC2)c1	Cruzain Triton inconclusive, Cruzain noTriton 13µM
O=[N+]([O-])c1cccc(-c2nc(-c3cccs3)c(-c3cccs3)[nH]2)c1	Cruzain noTriton inconclusive
Oc1oc(-c2ccccc2)nc1C=Nc1cccc2ccccc12	Cruzain noTriton inconclusive
O=C(NC(=S)Nc1cc(C(F)(F)F)ccc1N1CCOCC1)c1sc2ccccc2c1Cl	Cruzain noTriton 20µM
CCN(CC)CCNC(=O)c1sc2ncccc2c1-n1cccc1	none
Cc1cc(C)c(-c2csc(NC(=O)COC(=O)c3ccc4c(c3)OCO4)n2)c(C)c1	Cruzain noTriton inconclusive
O=C(CNC(=O)c1ccco1)OCC(=O)c1cccc2ccccc12	none
C[C@@H](C(=O)Nc1ccc2ccccc2c1)[C@H]1C[C@]1(C)[C@H](NC(=O)Oc1ccc(F)cc1)c1ccccc1	Cruzain noTriton 16µM
Cc1cc(C(=O)NC2=NCCS2)cs1	none
Cc1nnc(N/N=C\c2ccc(-c3ccccc3[N+](=O)[O-])o2)n1N	Cruzain Triton 14.1µM, Cruzain noTriton 12.6µM
O=C(C1CCCCC1)N(Cc1cccnc1)c1nc2ccc(F)cc2s1	none
CCOc1ccc(NC(=O)c2c(Nc3ccc(OC)cc3OC)sc(C(=O)c3ccc(Cl)cc3)c2N)cc1	Cruzain noTriton inconclusive
Cc1ccc(-c2nn(-c3ccccc3)cc2C(=O)OCC(=O)Nc2ncc(Cl)cc2Cl)cc1	Cruzain noTriton 31.6µM
CCCCCn1c(N2CCN(c3cccc(Cl)c3)CC2)nc2c1c(=O)[nH]c(=O)n2C	Cruzain noTriton inconclusive
Cc1c(Cl)cccc1NC(=O)CSc1ncc(S(=O)(=O)c2ccc(C(C)C)cc2)c(=O)[nH]1	Cruzain Triton 28µM, Cruzain noTriton inconclusive
Cc1sc2ncnc(SCC(=O)N3c4ccccc4Sc4ccc(Cl)cc43)c2c1C	Cruzain noTriton 7.94µM
Cc1ccc(C(=O)N/N=C/c2ccc(-c3ccccc3[N+](=O)[O-])o2)cn1	none
Cc1ccsc1/C=C(\C(=O)c1ccc(OC(C)C)cc1)c1nc2ccccc2o1	Cruzain noTriton 32µM
COc1ccc(-c2nc(C)c(CCNS(=O)(=O)c3cc(C)c(C)cc3C)s2)cc1	none
CCOC(=O)c1nc(N2CCN(c3ccc(F)cc3)CC2)c2c(C)noc2n1	none
O=C(NC(=S)Nn1cnc2c(cnn2-c2ccccc2)c1=O)c1ccc(Oc2ccccc2)cc1	Cruzain noTriton 25µM
O=C(Nc1cc(Cl)cc(Cl)c1)c1cc(S(=O)(=O)N2CCc3ccccc3C2)ccc1F	Cruzain noTriton 16µM
O=C(CN1CCN(c2ccccc2)CC1)Nc1ccc2c(c1)CCC2	none
COc1cc(CN(CC2CCCO2)C(=O)c2ccc(F)cc2)cc(OC)c1OC (centres undefined)	none
CCc1ccccc1NC(=O)C1CCCN(c2nnc(-n3c(C)ccc3C)s2)C1 (centres undefined)	none
CCOC(=O)c1oc2ccccc2c1NC(=O)COc1cccc(OC)c1	none
O=c1oc(-c2ccco2)nc2ccccc12	none
Cc1cc(C)c(S(=O)(=O)N2CCN(c3ccc([N+](=O)[O-])c(NCc4ccco4)c3)CC2)c(C)c1	Cruzain noTriton 6.3µM
CC(C)Oc1cccc(-n2c(CCc3c[nH]c4ccc(Br)cc34)nc3ccccc3c2=O)c1	Cruzain noTriton 32µM
N#Cc1ccc(C(=O)Nc2cc(S(=O)(=O)N3CCCC3)ccc2OCC(F)(F)F)cc1	none
CC(C)(C)OC(=O)N1CCC(c2c(C(=O)NCCN3CCC(Cc4ccccc4)CC3)cnn2-c2cccc(Cl)c2)CC1	none
Cc1cccc(Cn2c(=O)n(CCc3ccccc3)c(=O)c3sc4ccccc4c32)c1	none
Cc1ccc(C)c(N2CCN(C(=O)C3CCN(c4nc(-c5ccc(C(C)C)cc5)no4)CC3)CC2)c1	none
CCCOc1ccccc1N/C(=N/c1nc(C)cc(C)n1)NC(=O)Nc1ccc(Cl)cc1	Cruzain noTriton 7.94µM
Cc1oc(-c2ccc(Cl)cc2)nc1Cn1c(=O)cc(-c2ccccc2)c2c(C)nn(C)c21	none
COc1cccc(-n2c(SCC(=O)Nc3ccc(F)cc3F)nc3c([nH]c4ccccc43)c2=O)c1	none
CCOc1ccc(CNC(=O)Cn2nc(C)c3sc4ccccc4c3c2=O)cc1	none
COc1ccc(N=C2SC(CC(=O)Nc3ccc(OC)cc3OC)C(=O)N2C)cc1 (centres undefined)	Cruzain noTriton inconclusive
O=C(Nc1ccc2nc(-c3cccs3)[nH]c2c1)c1ccco1	Cruzain noTriton 20µM
CCOC(=O)c1cccc(NC(=O)CC2C(=O)N(c3ccccc3)C(=O)N2Cc2ccco2)c1 (centres undefined)	none
O=[N+]([O-])c1ccc(N2CCN(S(=O)(=O)c3ccc(Cl)c(Cl)c3)CC2)cc1NCCN1CCOCC1	none
Cc1cccc(N2CCN(S(=O)(=O)c3cc(C(=O)Nc4ccc(Oc5ccccc5)cc4)ccc3F)CC2C)c1 (centres undefined)	none
CCc1cccc(C)c1NC(=O)CCn1c(=O)c2cccn2c2ccccc21	Cruzain noTriton inconclusive
O=C(CNC(=O)c1ccco1)OCN1C(=O)c2ccccc2C1=O	Cruzain Triton 20µM, Cruzain noTriton inconclusive
Cc1ccc(CNC(=O)/C=C/c2c(Cl)cccc2Cl)cc1	Cruzain noTriton 25µM
COc1cccc(C(=O)Nc2ccc(-n3nncc3-c3ccc(Br)cc3)cc2)c1OC	none
CCOc1ccccc1N/C(=N/c1nc(C)cc(C)n1)NC(=O)Nc1ccc(Cl)c(Cl)c1	Cruzain noTriton 3.98µM
COC(=O)c1ccc(NC(=O)CCc2c(C)nn(-c3ccc(N4CCCCC4)nn3)c2C)cc1	none
